# From PubChem
# LRH-1 inv ag – LRH-1 (NR5A2) inverse agonists, primary screen, cell-based, luminescence, HEK293T, StAR-luciferase reporter | Nuclear receptor subfamily 5 group A member 2 (Homo sapiens), O00482 | LRH-1 transfected, 24 h | inhibition, % at 3.6 µM | 360,000 compounds, 0.13% hits;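 active = inhibition above the mean inhibition of all tested compounds plus 3 SD, cut at about 73% in these data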;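 also: 0% = DMSO wells and 100% = reporter-only cells lacking LRH-1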
# NCOA2 inhibitor – inhibition of GAL4-SRC2 driven luciferase reporter, primary screen, SRC2 inhibitor project, cell-based, luminescence. inhibition, % at 9 µM. HEK293 GAL4-SRC2 luciferase reporter. 370,000 compounds, 0.17% hits;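 active = inhibition above the mean inhibition of all tested compounds plus 3 SD, set per campaign, cut at about 52% in these data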;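 also: 0% = DMSO treated cells and 100% = cells given Gossypol at 36 µM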
# NCOA1 inh – SRC1 coactivator transcriptional activity inhibitors, primary screen, cell-based, luminescence; HEK293 GAL4-SRC1 luciferase reporter; Nuclear receptor coactivator 1 (Homo sapiens), Q15788; inhibition, % at 3.6 µM; 360,000 compounds, 0.12% hits;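 active = inhibition above the campaign mean plus 3 SD, with each screening campaign given its own cutoff, cut at about 60% in these data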;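 also: 0% = DMSO treated cells and 100% = gossypol at 36 µM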
# GalR3 antagonist – GalR3 antagonists in HEK293 cells, primary screen, cell-based, fluorescence readout. Galanin receptor type 3 (Homo sapiens), O60755. HEK293 GalR3-CNG cAMP membrane potential fluorescence; galR3 body fused to GalR1 C-terminus. inhibition, % at 3 µM. 360,000 compounds, 0.44% hits;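 active = inhibition above the screen-wide average plus 3 SD, cut at about 13% in these data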;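 also: forskolin and galanin both at EC90 stimulate the cells; cAMP rise reported by CNG channel membrane potential dye signal; 0% = forskolin plus galanin with DMSO and 100% = forskolin alone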
# NR2F2 inh – NR2F2 transcriptional activity inhibitors, primary screen, cell-based, luciferase reporter, HEK293T, luminescence; HEK293T NGFI-A luciferase reporter; inhibition, % at 8.6 µM; AID 686940, 2013; 370,000 compounds, 0.7% hits; COUP transcription factor 2 (Homo sapiens), P24468;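 active = inhibition above a per-plate cutoff, mean inhibition of test wells between control levels plus 3 SD, cut at about 38% in these data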;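 also: cells cotransfected with COUP-TFII expression vector driving the NGFI-A reporter; 0% = median of COUP-TF2 test wells and 100% = reporter-only cells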
# SRC3 inh – SRC3 coactivator transcriptional activity inhibitors, primary screen, cell-based, luminescence; AID 588352, 2011; Nuclear receptor coactivator 3 (Homo sapiens), Q9Y6Q9; 360,000 compounds, 0.17% hits; inhibition, % at 3.6 µM; HEK293 GAL4-SRC3 luciferase reporter;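 active = inhibition above a per-campaign cutoff, the mean of all compounds plus 3 SD, cut at about 60% in these data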;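 also: 0% = DMSO-treated cells and 100% = gossypol-treated cells at 36 µM; higher means less SRC3-driven luciferase light from the GAL4 reporter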
# Gal4-VP16 ctr – Gal4-VP16 luciferase reporter inhibitors, counter-screen for COUP-TFII antagonist project, cell-based, luminescence, HEK293; shares compounds with NR2F2 inh; inhibition, % at 8.5 µM; 2,500 compounds, 25% hits; in the data active = inhibition above about 13%
# NR2F2 inh conf – NR2F2 transcriptional activity inhibitors, confirmation, cell-based, luciferase reporter, HEK293, triplicate; shares compounds with NR2F2 inh; AID 687008, 2013; inhibition, % at 8.5 µM; 2,500 compounds, 45% hits; HEK293 NGFI-A luciferase reporter, luminescence;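 active = mean inhibition over three repeats above a set limit taken from the earlier primary screen, cut at about 38% in these data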;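 also: 100% = cells given the luciferase reporter alone without the COUP-TF2 vector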
# * marks the source's active call; other numbers are inactive results; nt = no result shown. A selection: hits, their analogues and other compounds. The true share with any hit is near 1.1%.
SMILES,LRH-1 inv ag,NCOA2 inhibitor,NCOA1 inh,GalR3 antagonist,NR2F2 inh,SRC3 inh,Gal4-VP16 ctr,NR2F2 inh conf
Cc1ccc(NC(=O)c2cc(S(=O)(=O)NCCC3=CCCCC3)ccc2F)cc1F,27.6,20.9,21.8,-6.0,40.1*,26.5,1.5,40.1*
CC(=O)C(C(C)=O)c1c(Cl)c(O)c(O)c2c(C(=O)c3ccccc3)coc12,54.1,30.1,9.7,-4.1,67.5*,7.2,14.1*,59.9*
COc1ccc(OC)c(CC(=O)Nc2ccc3c(c2)c(=O)n(C)n3Cc2cccc(C(F)(F)F)c2)c1,-7.0,57.8*,2.0,-6.0,83.1*,2.5,-8.6,4.6
Cc1c(Cl)cccc1NC(=O)CCCn1nc([N+](=O)[O-])cc1C,-3.1,-8.5,1.2,-2.9,20.8,22.4,nt,nt
CCCn1c(C)cc(C(=O)CN2C(=O)c3ccccc3S2(=O)=O)c1C,80.9*,81.8*,75.1*,-4.6,85.2*,72.6*,77.4*,90.5*
COC1=C[C@H](C(=O)NCCNC(C)=O)[C@@]2(C)Cc3ccccc3[C@H]2CC1=O,nt,-2.5,nt,nt,-0.9,nt,nt,nt
O=C(O)c1ccccc1C(=O)Nc1ccc(Oc2cccc3ccccc23)cc1,61.9,89.2*,55.6,-6.6,100.0*,70.6*,45.7*,34.3
CNC(=O)c1cc(S(=O)(=O)NCc2ccncc2)ccc1OC,14.8,-33.4,-0.3,-4.4,13.2,-0.1,nt,nt
O=C(NCC(c1ccccc1)c1ccccc1)[C@H](Cc1ccccc1)NC1(C(=O)NC2CCCCC2)CCOCC1,nt,nt,nt,nt,26.8,nt,nt,nt
Cc1occc1-c1n[nH]c(=S)n1-c1ccccc1,5.3,4.8,-21.8,-3.0,4.5,2.5,nt,nt
O=C(Nc1cccc(S(=O)(=O)N2CCOCC2)c1)c1ccc2c(=O)n3c(nc2c1)CCCCC3,2.5,8.8,-17.3,1.8,38.7*,26.6,-3.2,8.8
CCCCn1c2c(c(=N)c3c1CCC3)CCC2,45.5,15.7,29.6,-4.6,47.3*,27.9,10.7,39.2*
Cc1ccc(S(=O)(=O)NCc2ccc(C(=O)N3CCN(Cc4ccccc4)CC3)cc2)cc1,20.4,16.5,19.1,-6.2,48.2*,16.0,-3.0,21.7
C=CCN1[C@@H](C)COc2cc(F)ccc2S1(=O)=O,nt,19.4,nt,nt,4.3,nt,nt,nt
CC(C)(C)c1ccc(C(=O)NCCCn2ccnc2)cc1,10.8,-0.2,-27.4,-3.2,-13.0,10.8,nt,nt
CCOC(=O)N1CCC(NC(=O)C2CCCN(Cc3nc(-c4cccc(Cl)c4)oc3C)C2)CC1 (stereo not drawn),14.6,27.9,13.1,nt,48.2*,16.6,-0.1,28.6
COC(=O)c1cccc(CN2C(=O)C(C)Sc3ccc(C(C)=O)cc32)c1 (stereo not drawn),-70.4,-26.6,-13.1,-9.2,-14.1,-43.8,nt,nt
COc1ccc(S[C@]2(C(=O)N3CCN(C(C)=O)CC3)CC(=O)N(S(=O)(=O)c3ccc(F)cc3)[C@@H]2c2ccc(OC)cc2)cc1,nt,-28.8,nt,nt,16.2,nt,nt,nt
CCOC(=O)c1ccc(-c2ccc(N3C(c4ccsc4)=Cc4ccc(F)cc4C3c3c[nH]c4ccc(C#N)cc34)cc2)cc1F (stereo not drawn),19.8,78.8*,nt,-7.2,56.0*,nt,-4.8,-0.4
CN(C)c1ccc(CC(=O)N2CCCCC2c2cc(C(=O)Nc3ccccc3Cl)no2)cc1 (stereo not drawn),17.2,21.6,7.3,-4.9,47.5*,5.2,1.8,26.2
COc1ccc(/C=C2\SC(=O)N(CCCC(=O)Nc3cc(Cl)ccc3C(=O)O)C2=O)cc1,81.6*,92.1*,77.8*,-4.6,100.6*,83.3*,88.8*,101.1*
COCC(C)n1c(C)cc(C(=O)COC(=O)c2cc(=O)[nH]c3ccccc23)c1C (stereo not drawn),4.7,24.4,33.4,-4.2,62.3*,36.9,2.7,58.0*
COc1cccc(OCc2cc(C(=O)NCc3ccccn3)no2)c1,-68.8,-98.3,-64.8,-4.4,-11.3,-104.2,nt,nt
COc1ccc(OC)c2[nH]c(=O)c(CCNC(C)=O)cc12,-3.7,-0.3,-8.6,0.6,-0.2,-10.2,nt,nt
